Molecules are shown by their SMILES. In all, about 400,000 compounds went through this assay and about 2,100 (0.53%) were called active. Another 14% or so got no clear call; they are omitted. How the calls were made is not given here. The entries come from a sample that favours actives as a whole.

For this assay, the target named is Ataxin-2 (Homo sapiens) (UniProt Q99700). The assay can be described thus: qHTS for Inhibitors of ATXN expression. The class given is functional.
Chain of Ataxin-2 (Homo sapiens) (Q99700 whole entry): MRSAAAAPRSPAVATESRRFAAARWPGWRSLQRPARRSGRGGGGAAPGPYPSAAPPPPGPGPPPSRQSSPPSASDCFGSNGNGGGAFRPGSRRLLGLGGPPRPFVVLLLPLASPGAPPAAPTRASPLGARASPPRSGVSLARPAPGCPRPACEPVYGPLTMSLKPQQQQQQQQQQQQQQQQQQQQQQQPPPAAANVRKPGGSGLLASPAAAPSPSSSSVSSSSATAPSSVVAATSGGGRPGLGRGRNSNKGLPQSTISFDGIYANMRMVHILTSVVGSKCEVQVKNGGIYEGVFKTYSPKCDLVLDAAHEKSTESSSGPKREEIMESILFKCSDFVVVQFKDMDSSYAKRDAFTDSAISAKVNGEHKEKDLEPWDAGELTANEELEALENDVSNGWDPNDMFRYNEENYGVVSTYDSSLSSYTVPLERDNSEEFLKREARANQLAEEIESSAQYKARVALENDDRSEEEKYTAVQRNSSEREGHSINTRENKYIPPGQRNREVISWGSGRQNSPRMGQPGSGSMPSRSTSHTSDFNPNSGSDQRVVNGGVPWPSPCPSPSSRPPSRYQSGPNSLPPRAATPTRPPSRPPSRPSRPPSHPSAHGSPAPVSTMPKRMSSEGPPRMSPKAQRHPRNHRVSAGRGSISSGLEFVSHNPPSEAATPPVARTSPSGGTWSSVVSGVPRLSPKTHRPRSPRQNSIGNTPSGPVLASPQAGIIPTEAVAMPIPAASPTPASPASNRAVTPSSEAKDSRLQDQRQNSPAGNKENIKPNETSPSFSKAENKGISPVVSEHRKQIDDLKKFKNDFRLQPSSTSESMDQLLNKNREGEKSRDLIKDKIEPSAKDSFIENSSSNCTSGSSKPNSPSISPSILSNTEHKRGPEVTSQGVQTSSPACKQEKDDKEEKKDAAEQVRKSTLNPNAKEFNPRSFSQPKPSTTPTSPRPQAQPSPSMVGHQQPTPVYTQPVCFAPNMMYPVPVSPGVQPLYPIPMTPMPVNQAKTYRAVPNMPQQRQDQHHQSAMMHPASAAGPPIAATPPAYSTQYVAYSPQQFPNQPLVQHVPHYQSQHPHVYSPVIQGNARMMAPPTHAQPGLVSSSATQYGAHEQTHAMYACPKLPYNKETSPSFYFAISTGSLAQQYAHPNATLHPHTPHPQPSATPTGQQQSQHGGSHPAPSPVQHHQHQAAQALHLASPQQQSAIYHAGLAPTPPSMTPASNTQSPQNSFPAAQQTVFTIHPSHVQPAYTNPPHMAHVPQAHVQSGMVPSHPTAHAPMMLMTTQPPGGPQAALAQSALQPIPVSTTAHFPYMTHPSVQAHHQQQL
As for `Oc1nc2ccccc2nc1Cc1ccc(Cl)cc1`, the Potency entry was “inactive”.

As to `O=C(NCCCNC(=O)c1cnccn1)c1ccc(Br)cc1`, the Potency entry was “inactive”.

As to `Cc1ccc(S(=O)(=O)N(C)CC(=O)NCC(c2ccc(F)cc2)N2CCOCC2)cc1` (stereo not given), the Potency entry is “inactive”.

Take `COc1ccc(Cl)cc1C(=O)NNC(=O)c1[nH]nc2ccccc12`: the Potency result is “inactive”.

As for `O=C(NC1CCN(Cc2ccccc2)CC1)c1ccc(Cn2c(=S)[nH]c3ccc(N4CCOCC4)cc3c2=O)cc1`, the Potency entry was “inactive”.

On to `C=CCN1C(=O)/C(=C/c2ccc(OC(C)=O)c(OCC)c2[N+](=O)[O-])SC1=S`, for which the Potency was 31.6 µM (active).

Regarding `CCC(=O)NCCCc1nc2ccccc2n1Cc1ccccc1F`, the Potency result was “inactive”.

For the molecule `O=C(c1ccccc1)c1ccc2cc(O)ccc2c1`, the Potency entry was “inactive”.

As to `CC(=O)c1sc(-c2ccccc2)cc1NS(=O)(=O)c1ccccc1`, the Potency result was “inactive”.

For `CCOc1ccc(S(=O)(=O)[N-]c2nc3ccccc3nc2-[n+]2ccc(NC(=O)c3ccccc3C)cc2)cc1`, the Potency entry was “inactive”.

With `O=C(c1cc([N+](=O)[O-])cc([N+](=O)[O-])c1)N1CCN(Cc2ccc3c(c2)OCO3)CC1`, the Potency entry is “inactive”.

In the case of `CCCn1c(SCC(=O)NCCCN2CCCC2=O)nc2ccccc2c1=O`, the Potency entry is “inactive”.

Turning to `Cc1ccn2c(Nc3ccccc3C)c(-c3ccc(N4CCOCC4)cc3)nc2c1`, the Potency was 35.5 µM (active).

For the molecule `CN(C)c1ccc(/C=N/N2CCN(c3ccccn3)CC2)cc1`, the Potency entry is “inactive”.

Turning to `CCOc1ccccc1C1C(C(=O)OC)=CN(C)C=C1C(=O)OC`, the Potency result is “inactive”.

Take `CCOC(=O)/C(=C/c1ccc(N2CCC(c3ccccc3)=N2)cc1)C(C)=O`: the Potency result is “inactive”.

For the molecule `CCCC[n+]1c2ccccc2cc2ccccc21`, the Potency result was “inactive”.

Regarding `Cc1c(C2(O)CCCCC2)[nH]c2cc(C(F)(F)F)ccc12`, the Potency was 35.5 µM (active).

Consider `O=C(Nc1ccc(Cl)cc1)Nc1cccc2nsnc12`, for which the Potency entry is “inactive”.

In the case of `CCCC(=O)NC1=C(Cl)C(=O)c2ccccc2C1=O`, the Potency entry is “inactive”.

Take `COc1ccc(-c2csc(NC(=O)CCNC(=O)c3ccco3)n2)cc1OC`: the Potency entry was “inactive”.

`Cc1ccc(Oc2ncnc(N)c2[N+](=O)[O-])cc1`: the Potency result is “inactive”.

In the case of `O=[N+]([O-])c1ccc(C2(O)C[N+](c3ccccc3)=C3SCCN32)cc1` (stereo not given), the Potency result was “inactive”.

For `Cc1cnc(NC(=O)CSc2nnc3ncccn23)s1`, the Potency entry is “inactive”.

Consider `COc1cc(OC)nc(C(NC(=O)C2CCN(Cc3c[nH]c4ccccc34)CC2)c2ccc(Cl)cc2)n1` (stereo not given), for which the Potency was 35.5 µM (active).

Consider `COc1ccc(Cl)cc1N(CC(=O)N(C)C)S(=O)(=O)c1ccc(C)c([N+](=O)[O-])c1`, for which the Potency result is “inactive”.

On to `Cc1cc(C)n(CCC(=O)Nc2cccc(F)c2)n1`, for which the Potency result was “inactive”.

`COc1ccc(-c2cc(C(=O)OCC(=O)Nc3cc(C)on3)c3ccccc3n2)cc1OC`: the Potency result is “inactive”.

Regarding `COCCN=C(S)NCCCNc1nc2cc3c(cc2cc1C#N)OCO3`, the Potency entry is “inactive”.

For `CCCS(=O)(=O)c1nc(S(=O)(=O)c2ccc(C)cc2)c(N2CCN(CCO)CC2)s1`, the Potency result was “inactive”.

Consider `CC1CCN(C(=O)CCC(=O)Nc2nnc(C(F)(F)F)s2)CC1`, for which the Potency entry is “inactive”.

As to `Nc1c(C(=O)C2CC2)sc2nc(-c3ccccc3)cc(C(F)(F)F)c12`, the Potency result was “inactive”.

As for `OC(CNCCc1ccc(C(F)(F)F)cc1)COc1ccc2ccccc2c1` (stereo not given), the Potency is 25.1 µM (active).

Take `CCOC(=O)c1cc2c(=O)n3ccccc3nc2n(Cc2ccco2)/c1=N/C(=O)c1cccnc1`: the Potency result was “inactive”.

Take `COc1ccc(OC)c(NC(=O)C(C)Oc2ccc(Br)cc2)c1` (stereo not given): the Potency result is “inactive”.

For `CCCCCc1cc(=O)oc2c(C(CCN3CCCC(C)C3)c3ccc4c(c3)OCO4)c(OC)cc(OC)c12` (stereo not given), the Potency is 35.5 µM (active).

With `CC(C)(C=O)C1=CC(=O)c2ccccc2C1=O`, the Potency is 10 µM (active).

With `O=c1[nH]c(=O)n(-c2cc(Br)c(O)c(Br)c2)cc1Br`, the Potency result was “inactive”.

In the case of `Cc1ccc(CNC(=O)CN(C)S(=O)(=O)c2ccc(F)cc2)cc1`, the Potency entry was “inactive”.

Turning to `CCOC(=O)c1cc2c(=O)n3ccccc3nc2n(CC2CCCO2)/c1=N\C(=O)c1ccccc1OCC` (stereo not given), the Potency entry was “inactive”.

Take `O=C(Cc1ccc(Cl)cc1)Nc1ccc(-c2nnc(-c3ccco3)o2)cc1`: the Potency is 39.8 µM (active).

Consider `Oc1ccc(NCc2ccc(OCc3ccccc3Cl)cc2)cc1`, for which the Potency was 22.4 µM (active).

Consider `Cc1ccc(Nc2nc(-c3ccccc3)cs2)nc1`, for which the Potency result was “inactive”.

Regarding `Cc1ccc(Sc2ncccc2C(=O)N(C)Cc2cccs2)c(C)c1`, the Potency result is “inactive”.

Take `CC(NC(=O)OCc1ccccc1)C(=O)Oc1cc2oc(=O)cc(-c3ccccc3)c2cc1Cl` (stereo not given): the Potency result was “inactive”.

As to `COc1cc(/C=C2/C(=O)c3cccc([N+](=O)[O-])c3C2=O)c(Br)cc1O`, the Potency is 22.4 µM (active).

Turning to `CCCn1c(=N)c(C(=O)NCC2CCCO2)cc2c(=O)n3cccc(C)c3nc21` (stereo not given), the Potency result is “inactive”.

Consider `CCn1cc2nc(SCc3cccc(OC)c3)n(Cc3ccc(Cl)cc3)c(=O)c2n1`, for which the Potency result is “inactive”.

On to `CCOc1ccccc1NC(=O)c1sc2nc(-c3ccc(OC)cc3)ccc2c1N`, for which the Potency result is “inactive”.

Regarding `Cc1cccc(NC(=O)NNC(=O)c2cc3ccccc3cc2O)c1C`, the Potency result is “inactive”.

Take `Cc1c(C)c2cc(Cl)c(O)c(CN(C)C)c2oc1=O`: the Potency result is “inactive”.

Take `FC(F)(F)c1cc(CO[C@@H]2CCCN[C@@H]2c2ccccc2)cc(C(F)(F)F)c1`: the Potency is 35.5 µM (active).

Consider `Cc1ccccc1C(=O)Nc1cc(C(F)(F)F)ccc1-n1cncn1`, for which the Potency entry is “inactive”.

`CCOc1cccc2sc(NN)nc12`: the Potency entry was “inactive”.

As to `O=C(Cn1ncc(Cl)c(Cl)c1=O)c1ccc2c(c1)OCCO2`, the Potency was 42.3 µM (active).

As to `Cc1ccc(-n2c(N)c(C(=O)Nc3c(C)n(C)n(-c4ccccc4)c3=O)c3nc4ccccc4nc32)cc1`, the Potency was 21.2 µM (active).

Regarding `N#Cc1ncc(Cc2ccccc2)nc1C#N`, the Potency was 39.8 µM (active).

`COc1ccccc1CN1CCc2c([nH]c3ccccc23)C1`: the Potency entry is “inactive”.

`NNC(=O)c1oc2nc(-c3ccco3)cc(-c3ccco3)c2c1N`: the Potency result was “inactive”.

Turning to `C=CCNC(=O)CSc1nc2sc3c(c2c(=O)n1CCCOC)CCC3`, the Potency result is “inactive”.

On to `Cc1cc(N2CCN(C)CC2)nc2ccc(NC(=O)Nc3ccccc3Br)cc12`, for which the Potency was 39.8 µM (active).

As for `Cc1ccc(Nc2cc(C)nc3nc(Cc4ccc(Cl)cc4)nn23)cc1`, the Potency was 22.4 µM (active).

For `COc1cc(/C=C/c2ccc3cccc(O)c3n2)ccc1O`, the Potency result was “inactive”.

Turning to `O=C(CN1C(=O)c2cccc3cccc1c23)NC1CCCCC1`, the Potency entry is “inactive”.

As for `Cc1c(C#N)c2n(c1C)CCCC(=O)N2`, the Potency entry was “inactive”.

`Cc1cccc(Cn2ncc(Cl)c(Cl)c2=O)c1`: the Potency is 39.8 µM (active).

Take `CCOC(=O)c1c(N=C(S)N2CCOCC2)sc(C)c1C`: the Potency entry is “inactive”.

`Cc1cc(=O)oc2c(CN3CCCC3)c(O)c(Cl)cc12`: the Potency result was “inactive”.

Take `Cc1ccc(Nc2ncc(C(=O)N3CCN(c4ccc(F)cc4)CC3)c3ccccc23)cc1Cl`: the Potency entry is “inactive”.

In the case of `Cc1ccc(NC(=O)Cn2c(O)c(N=NC(=O)c3cc4ccccc4cc3O)c3ccccc32)cc1`, the Potency is 8.91 µM (active).

Take `O=c1c(Br)c(Br)cnn1-c1ccccc1`: the Potency is 4.23 µM (active).

On to `CCc1cccc(C)c1NC(=O)CNCc1ccccc1`, for which the Potency result was “inactive”.

As for `O=S(=O)(c1ccc2nc(N3CCN(c4ccccc4)CC3)ccc2c1)N1CCCCC1`, the Potency result is “inactive”.

In the case of `O=C(CSc1ncccn1)N/N=C/c1ccccc1[N+](=O)[O-]`, the Potency result is “inactive”.

For `Nc1nc2nccc(-c3cccnc3)n2n1`, the Potency result is “inactive”.

Turning to `Cc1ccc(OCC(=O)Nc2ccc(S(=O)(=O)NC3=NCCCCC3)cc2)cc1`, the Potency result is “inactive”.

As to `Cc1ccc(-c2nc3ccccn3c2Nc2ccc3c(c2)OCO3)cc1`, the Potency is 35.5 µM (active).

On to `O=C(COC(=O)c1cc(O)nc2ccccc12)NCc1ccc(Cl)cc1`, for which the Potency entry was “inactive”.

For the molecule `Cc1ccc(C)c(Sc2ccc(S(=O)(=O)Nc3ccc(C(=O)O)cc3)cc2)c1`, the Potency entry is “inactive”.

Regarding `CCCc1cc(CNC(=O)C2CCC(=O)N(CCc3cccc(F)c3)C2)on1` (stereo not given), the Potency was 35.5 µM (active).

Take `COc1cccc2c3c(c(C)nc12)CCN3c1ccccc1`: the Potency entry was “inactive”.

As for `CCc1cc(=O)oc2cc(C)cc(O)c12`, the Potency result is “inactive”.

Regarding `CCOc1cccc(NC(=O)c2sc3nc(-c4ccc(F)cc4)ccc3c2N)c1`, the Potency result was “inactive”.

As to `Cn1/c(=N/N=C/c2ccccn2)sc2ccccc21`, the Potency result was “inactive”.

As to `Cc1cccn2c(=O)c3cc(C(=O)NCCCN4CCCC4=O)n(C)c3nc12`, the Potency result was “inactive”.

On to `CC1CCc2sc(C(=O)OCC(=O)NC(C)C)cc2C1` (stereo not given), for which the Potency result was “inactive”.

Take `CCOC(=O)C1=C(CN2CCN(c3ccc(OC)cc3)CC2)NC(=O)NC1c1ccc(Cl)cc1` (stereo not given): the Potency is 39.8 µM (active).

On to `CCOC(=O)c1c(NC(=O)c2ccc(S(=O)(=O)N(CC(C)C)CC(C)C)cc2)sc2c1CCN(CC)C2`, for which the Potency entry is “inactive”.

For `CC(C)(C)NC(=O)C(c1ccc(-c2ccccc2)cc1)N(C[C@H]1CC[C@@H]([C@@H]2CC[C@H](CO)O2)O1)C(=O)c1cccc(Cl)c1` (stereo not given in full), the Potency is 31.6 µM (active).

On to `COc1ccc(C2C=C(c3ccc(Br)cc3)Nc3nc(N4C(=O)CCC4=O)nn32)cc1` (stereo not given), for which the Potency entry was “inactive”.

For `CC(=O)Nc1cc(OC(C)=O)c2nonc2c1OC(C)=O`, the Potency was 39.8 µM (active).

Take `CC(=O)Nc1ccc(NC(=O)CCC(=O)Oc2ccc(C)cc2)cc1`: the Potency result was “inactive”.

Turning to `O=S(=O)(Nc1cccc(-c2nc3cccnc3s2)c1)c1ccc2c(c1)CCCC2`, the Potency result was “inactive”.

As for `CCOC(=O)c1c(C)oc2c1c(C(c1ccccc1)N1CCOCC1)c(O)c1ccccc12` (stereo not given), the Potency is 39.8 µM (active).

As to `COc1cc(/C=C/C(=O)c2ccc3c(c2)OCO3)cc(Cl)c1O`, the Potency result was “inactive”.

In the case of `CCOc1ccc2nc(NCCNC(=O)c3cc(OC)c(OC)c(OC)c3)c(C#N)cc2c1`, the Potency entry is “inactive”.

As to `O=C(CNC(=S)N(CCCN1CCOCC1)Cc1cccs1)NCc1ccccc1`, the Potency result was “inactive”.

`CCOc1cc(/C=N/NC(=O)C(C)Sc2ccccc2)ccc1O` (stereo not given): the Potency result is “inactive”.

`Cn1c(C(=O)NC2CCCCC2)cc2c(=O)n3ccccc3nc21`: the Potency result was “inactive”.

In the case of `O=C(COC(=O)CCSc1ccc(Cl)cc1)NCc1ccccc1`, the Potency entry is “inactive”.

Source of the values: ChEMBL document CHEMBL1201862, “PubChem BioAssay data set” (2004).
